This passage reports growth results from PubChem BioAssay (NCI).

Among the test systems are K-562 leukemia; MALME-3M melanoma; MDA-MB-231 breast; RXF 393 renal; SF-268 CNS; SF-295 CNS; SF-539 CNS; UACC-257 melanoma; HCT-15 colon; M14 melanoma.
What all share (experiment): NCI-60 one-dose screen, 48 h (100 = growth as untreated, 0 = no growth, -100 = all killed)
Common to all, as to conditions: 10 µM

Compounds without any hit were thinned out: in the full panel of roughly 83,000, 20% have a hit.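 Cell lines were cultured in 96-well plates, exposed to a single compound concentration, and assessed for percent growth 48 hours later.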 Values without a mark were called inactive. Calls of active or inactive are those of the source. The calls were made as follows: active = growth percent below 10; inactive = the rest.

For the compound `Nc1c(C(=O)Nc2cccc(F)c2)sc2nc3c(cc12)C(=O)CCC3`, the growth with K-562 leukemia was 20.1%; with MALME-3M melanoma, 32.4%; in the assay with MDA-MB-231 breast, 40.8%; in the assay on RXF 393 renal, -14.3% (active); with SF-268 CNS, 73.5%; with SF-295 CNS it was 7.23% (active). The growth in the assay with SF-539 CNS is -17.4% (active); with UACC-257 melanoma, 57.3%; in the assay with HCT-15 colon, 25.8%.

As for `CC(C)(C)c1ccc(N2CSC(=S)N(c3ccc(C(C)(C)C)cc3)C2)cc1`, the growth was 90.1% in the assay on K-562 leukemia; 85.8% in the assay on MALME-3M melanoma; 97.4% in the assay on MDA-MB-231 breast; 144% in the assay with RXF 393 renal; 109% in the assay with SF-268 CNS; 99.9% in the assay with SF-295 CNS. For the same compound, the growth was 97.9% with SF-539 CNS, -6.73% (active) in the assay on UACC-257 melanoma and 94.7% in the assay on HCT-15 colon.

Take `COc1cc(-c2cc(/C=C/C(=O)c3ccc(Cl)c(Cl)c3)[nH]n2)cc(OC)c1OC`: the growth was 31.9% with K-562 leukemia; 87% in the assay on MALME-3M melanoma; 62.3% in the assay with MDA-MB-231 breast; 67.3% in the assay with RXF 393 renal; 104% in the assay with SF-268 CNS; 141% in the assay on SF-295 CNS. In addition, the growth with SF-539 CNS is 35%; in the assay on UACC-257 melanoma it was 89.7%; in the assay on HCT-15 colon, 50.9%.

Turning to `COc1ccc(-c2nn(-c3cccc(NC(=O)Nc4cccc(C(F)(F)F)c4)c3)cc2-c2ccncc2)cc1Cl`, the growth with K-562 leukemia is 8.89% (active); in the assay with MALME-3M melanoma, -10.4% (active); in the assay on MDA-MB-231 breast, 1.25% (active); in the assay on RXF 393 renal it was 23.2%; in the assay on SF-268 CNS it was 23.5%; with SF-295 CNS, 5.07% (active). In addition, the growth in the assay on SF-539 CNS is 16.2%; with UACC-257 melanoma, -5.98% (active); with HCT-15 colon it was 23.5%.

Consider `C/C(N)=C(\C#N)C(=O)c1ccccc1`, for which the growth is 109% in the assay on K-562 leukemia; 90.5% with MALME-3M melanoma; 121% with MDA-MB-231 breast; 97.5% with RXF 393 renal; 110% with SF-268 CNS; 94.1% in the assay with SF-295 CNS. The results for the growth with SF-539 CNS, in the assay on UACC-257 melanoma and in the assay with HCT-15 colon were 103%, 88% and 98.2%, respectively.

`CC(=O)n1c(-c2ccc(Cl)c(Cl)c2)cn(-c2ccc(Cl)cc2)c1=O`: the growth was -35% (active) in the assay with K-562 leukemia; 26.6% in the assay on MALME-3M melanoma; 33.3% in the assay with MDA-MB-231 breast; -31.2% (active) in the assay with RXF 393 renal; -32.7% (active) in the assay with SF-268 CNS; 1.9% (active) in the assay with SF-295 CNS. In addition, the growth in the assay with SF-539 CNS was -33.2% (active); in the assay on UACC-257 melanoma, 57.5%; with HCT-15 colon it was 59%.

Regarding `CCCCCCN1C(=O)C2=C(c3ccc(Cl)cc3)Nc3c(c(C)nn3-c3ccccc3)C2c2ccccc21` (configuration not stated), the growth with K-562 leukemia was 85.3%; in the assay with MALME-3M melanoma it was 90.9%; in the assay with MDA-MB-231 breast it was 103%; with RXF 393 renal, 83.7%; in the assay with SF-268 CNS, 103%; with SF-295 CNS it was 92.4%. In addition, the growth with SF-539 CNS is 105%; in the assay on UACC-257 melanoma, 90.7%; in the assay with HCT-15 colon, 93.4%.

In the case of `COC(=O)[C@@H]1[C@H](O)[C@H](C)[C@H](O)[C@@](C)(O)/C=C\C=C(C)C(=O)Nc2c(C)c(OC(C)=O)c3c(c2O)C(=O)C(C)=C2OCOC(=C23)C(C)=C[C@@](C)(O)[C@H](O)[C@@H](C)[C@H]1OC(C)=O`, the growth was 89% in the assay on K-562 leukemia; 101% with MALME-3M melanoma; 98.8% with MDA-MB-231 breast; 104% with RXF 393 renal; 113% with SF-268 CNS; 98% in the assay on SF-295 CNS. Moreover, the results for the growth in the assay with SF-539 CNS, with UACC-257 melanoma and in the assay on HCT-15 colon were 100%, 107% and 74.7%, respectively.

Take `CCCCC(CCCCCC(CCCC)NCc1ccc2c(c1)OCO2)NCc1ccc2c(c1)OCO2` (configuration not stated): the growth was -72.3% (active) with K-562 leukemia; -69.3% (active) in the assay with MALME-3M melanoma; -86% (active) in the assay on MDA-MB-231 breast; -93.3% (active) in the assay with RXF 393 renal; -96.8% (active) in the assay on SF-268 CNS; -79.7% (active) in the assay on SF-295 CNS. Further, the growth in the assay with SF-539 CNS is -100% (active); in the assay with UACC-257 melanoma, -86.9% (active); with M14 melanoma, -100% (active); in the assay on HCT-15 colon it was -88% (active).

For `CSc1nn(-c2ccccc2)c2ncnc(Oc3ccccc3)c12`, the growth in the assay on K-562 leukemia is 96.5%; with MALME-3M melanoma it was 104%; with MDA-MB-231 breast, 98.3%; with RXF 393 renal it was 83.6%; in the assay on SF-268 CNS it was 92.5%; in the assay on SF-295 CNS, 101%. In addition, the growth was 98% with SF-539 CNS, 107% in the assay on UACC-257 melanoma and 93.2% with HCT-15 colon.

As to `COc1ccc2c(c1OC)O/C(=C\c1ncc([N+](=O)[O-])n1C)C2=O`, the growth was 28.8% with K-562 leukemia; -68.9% (active) in the assay with MALME-3M melanoma; -20.7% (active) in the assay with MDA-MB-231 breast; -65.7% (active) in the assay on RXF 393 renal; -5.54% (active) with SF-268 CNS; 55.3% in the assay on SF-295 CNS. In addition, the growth with SF-539 CNS is 63.5%; with UACC-257 melanoma it was -55.8% (active); in the assay on HCT-15 colon it was 1.65% (active).

In the case of `CN(C)C(=S)N/N=C\C=N/NC(=S)N(C)C`, the growth with K-562 leukemia is 1.44% (active); with MALME-3M melanoma, 58.5%; in the assay with MDA-MB-231 breast it was 37.3%; in the assay with RXF 393 renal, 55.4%; in the assay with SF-268 CNS, 84.6%; with SF-295 CNS it was 68.8%. The growth in the assay on SF-539 CNS was 84.6%; in the assay with UACC-257 melanoma, 33.4%; in the assay on HCT-15 colon, 31.5%.

In the case of `COc1ccc2c(c1)O/C(=C\c1ncc([N+](=O)[O-])n1C)C2=O`, the growth with K-562 leukemia was 1.57% (active); in the assay on MALME-3M melanoma, -65.6% (active); in the assay on MDA-MB-231 breast it was -10.3% (active); in the assay with RXF 393 renal it was -72% (active); in the assay on SF-268 CNS it was -17.6% (active); with SF-295 CNS it was -34.6% (active). Besides, the growth was -60.9% (active) with SF-539 CNS, -57% (active) in the assay with UACC-257 melanoma and 2.5% (active) with HCT-15 colon.

Consider `CCN(CC)CCNC(=O)c1ccc(NC(C)=O)cc1`, for which the growth with K-562 leukemia is 99.2%; with MALME-3M melanoma, 103%; with MDA-MB-231 breast, 91.8%; in the assay with RXF 393 renal, 109%; in the assay on SF-268 CNS, 109%; with SF-295 CNS, 104%. Moreover, the growth in the assay with SF-539 CNS is 107%; with UACC-257 melanoma, 117%; with HCT-15 colon, 101%.

In the case of `CC(C)(C#N)Nc1ccccc1`, the growth in the assay with K-562 leukemia is 102%; in the assay on MALME-3M melanoma, 104%; with MDA-MB-231 breast, 100%; with RXF 393 renal, 101%; in the assay on SF-268 CNS it was 113%; in the assay with SF-295 CNS, 77.7%. In addition, the growth in the assay on SF-539 CNS was 96.2%; with UACC-257 melanoma, 98.5%; with M14 melanoma it was 107%; with HCT-15 colon, 99%.
